From publication PMC7862700, “An all-to-all approach to the identification of sequence-specific readers for epigenetic DNA modifications on cytosine”

What was measured:
Assay in all cases: DAPPL (digital affinity profiling via proximity ligation, sequencing); 10 mM Tris-HCl pH 7.5, 50 mM NaCl, 1 mM DTT, 4% glycerol, room temperature, 30 min; GST-TFs on glutathione beads, 16-mer random dsDNA library, 0.1% formaldehyde crosslink after washing; high values mean tight binding
Conditions in all cases: protein: recombinant; tags: N-terminal GST; dsDNA, one strand shown
[1] = biological target: T1, FEV (Homo sapiens, UniProt Q99581 1-238)
T1 sequence: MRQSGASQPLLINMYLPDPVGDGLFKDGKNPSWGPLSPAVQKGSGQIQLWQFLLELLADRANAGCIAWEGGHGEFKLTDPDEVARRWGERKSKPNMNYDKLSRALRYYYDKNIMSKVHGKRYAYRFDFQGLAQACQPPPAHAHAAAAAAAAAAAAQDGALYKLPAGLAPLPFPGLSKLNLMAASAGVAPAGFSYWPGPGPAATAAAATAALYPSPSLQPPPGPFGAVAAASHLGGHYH
How it was run: (§1)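 Sequencing on an Illumina NextSeq500 followed washing, crosslinking with 0.1% formaldehyde, proximity ligation (BsaI/T4 ligase, 1 h, 37 °C) and PCR amplification of pools that had been incubated for 30 min at room temperature with 200 nmole of a random double-stranded 16-mer DNA library in Tris/NaCl/DTT/glycerol buffer. Each pool held DNA-barcoded human transcription factors, expressed in yeast as GST fusions and captured on glutathione beads, plus a tag-only sample. Binding signal is a hexamer's read frequency for a factor divided by its frequency in the tag-only sample.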

[2] = biological target: ETV5 (Homo sapiens, UniProt P41161 1-510)
Chain of ETV5 (P41161 whole entry): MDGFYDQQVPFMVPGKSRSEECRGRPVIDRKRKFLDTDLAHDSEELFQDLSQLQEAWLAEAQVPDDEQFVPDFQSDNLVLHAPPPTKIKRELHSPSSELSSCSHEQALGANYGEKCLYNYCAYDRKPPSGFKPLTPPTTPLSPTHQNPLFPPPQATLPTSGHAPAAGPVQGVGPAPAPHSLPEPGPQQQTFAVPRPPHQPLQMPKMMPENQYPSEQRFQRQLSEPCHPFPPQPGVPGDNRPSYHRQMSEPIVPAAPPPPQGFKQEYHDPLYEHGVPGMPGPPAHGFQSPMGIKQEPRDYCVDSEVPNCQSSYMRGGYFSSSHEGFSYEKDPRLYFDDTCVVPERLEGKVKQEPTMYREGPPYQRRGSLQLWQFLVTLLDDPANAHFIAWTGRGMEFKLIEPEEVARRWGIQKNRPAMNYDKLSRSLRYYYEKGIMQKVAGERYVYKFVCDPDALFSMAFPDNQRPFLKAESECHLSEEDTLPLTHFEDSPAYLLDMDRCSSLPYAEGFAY
How it was run: as §1

[3] = biological target: T2, SPIC (Homo sapiens, UniProt Q8N5J4 1-248)
T2 sequence: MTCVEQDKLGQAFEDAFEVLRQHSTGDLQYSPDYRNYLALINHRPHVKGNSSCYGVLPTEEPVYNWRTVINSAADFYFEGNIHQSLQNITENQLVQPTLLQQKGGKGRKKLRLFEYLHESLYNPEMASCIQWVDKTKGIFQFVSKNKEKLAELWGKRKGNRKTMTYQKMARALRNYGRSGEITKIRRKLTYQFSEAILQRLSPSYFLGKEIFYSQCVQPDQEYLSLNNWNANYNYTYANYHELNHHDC
How it was run: as §1

[4] = biological target: ELF4 (Homo sapiens, UniProt Q99607 1-663)
Chain of ELF4 (Q99607 whole entry): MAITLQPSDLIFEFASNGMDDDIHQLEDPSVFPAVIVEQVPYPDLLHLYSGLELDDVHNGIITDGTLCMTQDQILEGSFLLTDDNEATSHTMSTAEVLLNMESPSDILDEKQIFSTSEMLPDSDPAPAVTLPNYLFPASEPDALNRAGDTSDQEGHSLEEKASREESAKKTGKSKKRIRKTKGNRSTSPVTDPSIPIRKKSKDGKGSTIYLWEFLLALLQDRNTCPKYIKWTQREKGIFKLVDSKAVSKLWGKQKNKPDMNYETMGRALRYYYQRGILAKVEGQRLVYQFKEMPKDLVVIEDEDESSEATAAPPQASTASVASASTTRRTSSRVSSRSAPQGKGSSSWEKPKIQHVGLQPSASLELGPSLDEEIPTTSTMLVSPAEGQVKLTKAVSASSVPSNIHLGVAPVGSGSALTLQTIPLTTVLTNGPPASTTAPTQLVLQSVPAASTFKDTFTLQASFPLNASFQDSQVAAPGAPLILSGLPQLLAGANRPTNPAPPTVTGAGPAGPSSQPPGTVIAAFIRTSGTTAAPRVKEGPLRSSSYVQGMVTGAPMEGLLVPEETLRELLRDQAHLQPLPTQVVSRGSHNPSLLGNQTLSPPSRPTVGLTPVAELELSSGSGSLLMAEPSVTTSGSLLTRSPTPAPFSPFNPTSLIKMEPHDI
How it was run: as §1

[5] = biological target: T3, ELK4 (Homo sapiens, UniProt P28324-2 1-405)
T3 sequence: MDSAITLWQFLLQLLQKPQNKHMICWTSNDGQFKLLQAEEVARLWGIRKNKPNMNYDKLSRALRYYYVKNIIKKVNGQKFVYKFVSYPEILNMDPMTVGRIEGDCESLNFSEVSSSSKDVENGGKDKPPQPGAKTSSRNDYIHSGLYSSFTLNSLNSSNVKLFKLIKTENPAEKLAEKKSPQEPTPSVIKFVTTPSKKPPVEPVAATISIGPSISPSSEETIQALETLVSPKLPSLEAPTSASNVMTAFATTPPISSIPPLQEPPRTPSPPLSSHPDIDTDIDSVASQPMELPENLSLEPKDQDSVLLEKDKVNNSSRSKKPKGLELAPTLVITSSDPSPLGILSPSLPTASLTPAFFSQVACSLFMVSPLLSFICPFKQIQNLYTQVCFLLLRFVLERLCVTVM
How it was run: as §1

[6] = biological target: T4, ETV2 (Homo sapiens, UniProt O00321 1-342)
T4 sequence: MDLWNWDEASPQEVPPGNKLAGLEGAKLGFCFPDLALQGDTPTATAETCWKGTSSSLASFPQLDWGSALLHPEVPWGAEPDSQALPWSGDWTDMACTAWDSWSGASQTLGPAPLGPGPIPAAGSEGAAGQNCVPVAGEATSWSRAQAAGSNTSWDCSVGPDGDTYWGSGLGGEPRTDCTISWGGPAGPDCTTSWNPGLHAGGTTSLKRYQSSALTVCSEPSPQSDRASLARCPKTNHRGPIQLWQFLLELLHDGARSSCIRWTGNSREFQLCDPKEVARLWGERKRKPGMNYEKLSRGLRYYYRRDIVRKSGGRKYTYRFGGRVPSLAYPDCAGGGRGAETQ
How it was run: as §1

[7] = biological target: ETV1 (Homo sapiens, UniProt P50549 1-477)
Chain of ETV1 (P50549 whole entry): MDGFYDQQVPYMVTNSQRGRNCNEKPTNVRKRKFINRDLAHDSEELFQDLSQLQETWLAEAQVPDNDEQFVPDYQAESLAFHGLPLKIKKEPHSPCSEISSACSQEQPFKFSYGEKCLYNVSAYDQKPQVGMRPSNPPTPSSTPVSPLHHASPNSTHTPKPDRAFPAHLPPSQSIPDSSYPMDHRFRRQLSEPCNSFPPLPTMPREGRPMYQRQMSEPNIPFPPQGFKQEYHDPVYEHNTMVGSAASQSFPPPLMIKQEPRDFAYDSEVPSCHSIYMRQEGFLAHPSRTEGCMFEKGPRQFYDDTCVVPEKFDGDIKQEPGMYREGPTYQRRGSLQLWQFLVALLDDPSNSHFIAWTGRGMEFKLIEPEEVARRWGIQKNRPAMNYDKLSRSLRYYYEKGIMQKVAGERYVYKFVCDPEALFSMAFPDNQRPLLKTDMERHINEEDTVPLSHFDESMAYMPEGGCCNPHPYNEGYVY
How it was run: as §1

[8] = biological target: T5, ERF (Homo sapiens, UniProt P50548 1-548)
T5 sequence: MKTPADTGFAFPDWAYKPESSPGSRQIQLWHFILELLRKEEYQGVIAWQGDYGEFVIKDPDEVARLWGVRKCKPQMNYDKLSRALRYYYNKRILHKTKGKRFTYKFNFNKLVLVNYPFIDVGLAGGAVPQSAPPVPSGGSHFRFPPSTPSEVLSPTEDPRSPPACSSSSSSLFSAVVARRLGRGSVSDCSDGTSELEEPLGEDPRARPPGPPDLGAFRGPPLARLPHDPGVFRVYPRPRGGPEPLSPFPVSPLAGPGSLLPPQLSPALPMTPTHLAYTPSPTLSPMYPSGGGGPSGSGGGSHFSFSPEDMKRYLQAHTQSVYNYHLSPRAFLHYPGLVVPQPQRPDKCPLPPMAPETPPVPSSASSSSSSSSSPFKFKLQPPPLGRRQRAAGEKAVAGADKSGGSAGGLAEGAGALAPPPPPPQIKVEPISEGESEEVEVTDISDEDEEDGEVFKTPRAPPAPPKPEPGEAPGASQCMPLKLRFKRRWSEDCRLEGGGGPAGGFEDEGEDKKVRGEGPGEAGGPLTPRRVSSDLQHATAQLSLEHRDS
How it was run: as §1

[9] = biological target: T6, ETV3L (Homo sapiens, UniProt Q6ZN32 1-361)
T6 sequence: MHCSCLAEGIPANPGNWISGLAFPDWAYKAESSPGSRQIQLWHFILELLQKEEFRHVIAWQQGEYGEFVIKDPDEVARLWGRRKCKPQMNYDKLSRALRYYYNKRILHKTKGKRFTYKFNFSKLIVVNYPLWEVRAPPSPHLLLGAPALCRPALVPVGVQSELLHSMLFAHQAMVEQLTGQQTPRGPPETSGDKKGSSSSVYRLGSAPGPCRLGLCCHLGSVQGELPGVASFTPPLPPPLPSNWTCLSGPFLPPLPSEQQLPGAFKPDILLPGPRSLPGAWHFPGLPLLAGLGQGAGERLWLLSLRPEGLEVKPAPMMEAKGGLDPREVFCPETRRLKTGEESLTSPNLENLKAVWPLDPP
How it was run: as §1

[10] = biological target: T7, ETS2 (Homo sapiens, UniProt P15036 1-469)
T7 sequence: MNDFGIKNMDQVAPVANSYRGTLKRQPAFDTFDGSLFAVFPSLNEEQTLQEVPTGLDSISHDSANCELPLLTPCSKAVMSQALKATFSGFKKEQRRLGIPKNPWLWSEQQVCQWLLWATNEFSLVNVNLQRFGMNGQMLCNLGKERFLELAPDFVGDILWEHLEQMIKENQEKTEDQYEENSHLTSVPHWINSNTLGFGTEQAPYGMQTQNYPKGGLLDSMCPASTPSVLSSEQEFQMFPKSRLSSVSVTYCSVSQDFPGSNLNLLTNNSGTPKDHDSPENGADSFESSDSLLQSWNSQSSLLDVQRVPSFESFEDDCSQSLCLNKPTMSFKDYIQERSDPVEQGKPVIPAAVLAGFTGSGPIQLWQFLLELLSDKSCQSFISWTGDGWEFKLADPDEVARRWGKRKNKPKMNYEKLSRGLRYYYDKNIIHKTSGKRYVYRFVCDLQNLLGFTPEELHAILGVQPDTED
How it was run: as §1

[11] = biological target: T8, SPDEF (Homo sapiens, UniProt O95238 1-335)
T8 sequence: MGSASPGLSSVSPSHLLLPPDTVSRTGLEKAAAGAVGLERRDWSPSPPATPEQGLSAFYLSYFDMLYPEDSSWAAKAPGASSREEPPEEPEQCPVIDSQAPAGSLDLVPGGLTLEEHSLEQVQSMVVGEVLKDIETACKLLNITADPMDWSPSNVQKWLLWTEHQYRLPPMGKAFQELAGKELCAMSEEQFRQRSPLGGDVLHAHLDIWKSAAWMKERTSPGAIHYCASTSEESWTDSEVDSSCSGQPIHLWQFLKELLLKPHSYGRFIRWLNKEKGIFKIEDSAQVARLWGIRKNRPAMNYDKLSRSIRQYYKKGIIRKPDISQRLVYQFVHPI
How it was run: as §1

[12] = biological target: T9, ETV7 (Homo sapiens, UniProt Q9Y603 1-341)
T9 sequence: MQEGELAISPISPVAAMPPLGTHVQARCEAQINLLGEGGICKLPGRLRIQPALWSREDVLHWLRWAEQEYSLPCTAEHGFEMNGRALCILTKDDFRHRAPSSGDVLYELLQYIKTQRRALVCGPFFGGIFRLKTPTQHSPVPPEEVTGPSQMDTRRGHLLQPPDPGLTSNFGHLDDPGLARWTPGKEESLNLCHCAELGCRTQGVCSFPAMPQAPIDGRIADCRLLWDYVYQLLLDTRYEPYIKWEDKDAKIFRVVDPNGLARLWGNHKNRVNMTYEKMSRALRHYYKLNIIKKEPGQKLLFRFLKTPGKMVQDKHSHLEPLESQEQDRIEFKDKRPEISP
How it was run: as §1

[13] = biological target: ETV6 (Homo sapiens, UniProt P41212 1-452)
Chain of ETV6 (P41212 whole entry): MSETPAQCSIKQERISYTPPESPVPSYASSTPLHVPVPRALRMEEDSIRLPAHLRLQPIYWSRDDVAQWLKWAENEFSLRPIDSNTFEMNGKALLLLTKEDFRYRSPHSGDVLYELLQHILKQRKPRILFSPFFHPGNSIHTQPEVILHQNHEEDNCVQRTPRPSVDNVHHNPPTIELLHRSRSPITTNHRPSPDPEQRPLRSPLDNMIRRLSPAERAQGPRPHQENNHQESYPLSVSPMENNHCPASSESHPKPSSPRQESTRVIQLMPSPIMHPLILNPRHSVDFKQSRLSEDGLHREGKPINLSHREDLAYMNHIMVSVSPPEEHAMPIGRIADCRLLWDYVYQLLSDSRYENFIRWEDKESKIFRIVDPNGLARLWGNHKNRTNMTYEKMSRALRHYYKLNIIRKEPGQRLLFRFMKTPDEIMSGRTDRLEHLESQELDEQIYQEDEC
How it was run: as §1

[14] = biological target: T10, ELF5 (Homo sapiens, UniProt Q9UKW6-2 1-255)
T10 sequence: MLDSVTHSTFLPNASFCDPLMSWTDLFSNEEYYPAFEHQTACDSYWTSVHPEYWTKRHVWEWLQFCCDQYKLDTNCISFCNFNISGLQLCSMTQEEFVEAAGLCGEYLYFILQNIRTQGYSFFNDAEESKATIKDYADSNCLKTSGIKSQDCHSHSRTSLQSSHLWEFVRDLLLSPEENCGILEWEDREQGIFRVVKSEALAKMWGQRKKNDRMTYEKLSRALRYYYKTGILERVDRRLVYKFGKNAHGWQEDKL
How it was run: as §1

[15] = biological target: T11, ETV3 (Homo sapiens, UniProt P41162-2 1-143)
T11 sequence: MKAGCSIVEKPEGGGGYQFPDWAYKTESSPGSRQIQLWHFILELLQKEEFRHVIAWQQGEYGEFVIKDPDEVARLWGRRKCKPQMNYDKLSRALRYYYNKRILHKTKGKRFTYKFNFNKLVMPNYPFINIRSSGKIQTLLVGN
How it was run: as §1

Row | Sequence | binding signal [1] | binding signal [2] | binding signal [3] | binding signal [4] | binding signal [5] | binding signal [6] | binding signal [7] | binding signal [8] | binding signal [9] | binding signal [10] | binding signal [11] | binding signal [12] | binding signal [13] | binding signal [14] | binding signal [15]
1 | CAACGC | 1.06 fold enrichment (6-mer frequency, TF over GST control) | 1.01 fold enrichment (6-mer frequency, TF over GST control) | 1.1 fold enrichment (6-mer frequency, TF over GST control) | 1.11 fold enrichment (6-mer frequency, TF over GST control) | 1.03 fold enrichment (6-mer frequency, TF over GST control) | 1.1 fold enrichment (6-mer frequency, TF over GST control) | 1.05 fold enrichment (6-mer frequency, TF over GST control) | 1.05 fold enrichment (6-mer frequency, TF over GST control) | 1.07 fold enrichment (6-mer frequency, TF over GST control) | 1.07 fold enrichment (6-mer frequency, TF over GST control) | 1.08 fold enrichment (6-mer frequency, TF over GST control) | 1.09 fold enrichment (6-mer frequency, TF over GST control) | 1.03 fold enrichment (6-mer frequency, TF over GST control) | – | –
2 | ACACTC | 1.12 fold enrichment (6-mer frequency, TF over GST control) | 1.04 fold enrichment (6-mer frequency, TF over GST control) | 1.01 fold enrichment (6-mer frequency, TF over GST control) | 1.14 fold enrichment (6-mer frequency, TF over GST control) | 1.19 fold enrichment (6-mer frequency, TF over GST control) | 1.11 fold enrichment (6-mer frequency, TF over GST control) | 1.07 fold enrichment (6-mer frequency, TF over GST control) | 1.06 fold enrichment (6-mer frequency, TF over GST control) | 1.08 fold enrichment (6-mer frequency, TF over GST control) | 1.14 fold enrichment (6-mer frequency, TF over GST control) | 1.02 fold enrichment (6-mer frequency, TF over GST control) | 1.07 fold enrichment (6-mer frequency, TF over GST control) | 1.11 fold enrichment (6-mer frequency, TF over GST control) | 1.05 fold enrichment (6-mer frequency, TF over GST control) | 1.16 fold enrichment (6-mer frequency, TF over GST control)
